Source: PubChem BioAssay (National Center for Advancing Translational Sciences (NCATS))
Rows were chosen to be rich in hits. Some 5.9% of all compounds tested hit in one or more screens of this group.
GALK inh = galactokinase (human) inhibition. P51570. Purified GALK, Kinase-Glo residual ATP luminescence. Potency, µM (doses to about 57.5 µM), without a hit: top-dose activity change, negative = inhibition, most hits filed as inhibitors. hit rate 0.007% among 270,000; further: potency means the concentration at half of the fitted maximal effect
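Kinase-Glo Plus luminescence measured ATP left after a 1 h room-temperature reaction. The reaction used 5 nM GALK, 100 uM galactose and 35 uM ATP at pH 8.0 (20 mM HEPES, 5 mM MgCl2, 60 mM NaCl, 1 mM DTT, 0.01% BSA).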
Gal4-VP16 FLuc = inhibits Gal4-VP16 luciferase reporter, ROR gamma counter-screen | Drosophila S2 Gal4-VP16 UAS-luciferase, luminescence, 20 h | Potency, µM (titrated, usually from 53.6 µM), for inactives: at the highest dose activity, negative = inhibition, actives largely listed as inhibitors | hit rate 3.5% among 310,000;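 further: Gal4-VP16 expression switched on by copper sulfate through the metallothionein promoter; potency means the concentration at half of the fitted maximal effect; nearly all actives have a fitted effect of over 50% in size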
TrxR1 substrate = substrates of rat thioredoxin reductase 1 | O89049 | purified TrxR1 substrate turnover, NADPH consumption readout | Potency, µM (series often up to 114 µM), inactives show at the top dose activity change, negative = substrate turnover | hit rate 0.01% among 390,000; further: potency means the concentration at half of the fitted maximal effect; nearly all actives have a fitted effect of over 50% in size
Target sequence (O89049 whole entry, looked up): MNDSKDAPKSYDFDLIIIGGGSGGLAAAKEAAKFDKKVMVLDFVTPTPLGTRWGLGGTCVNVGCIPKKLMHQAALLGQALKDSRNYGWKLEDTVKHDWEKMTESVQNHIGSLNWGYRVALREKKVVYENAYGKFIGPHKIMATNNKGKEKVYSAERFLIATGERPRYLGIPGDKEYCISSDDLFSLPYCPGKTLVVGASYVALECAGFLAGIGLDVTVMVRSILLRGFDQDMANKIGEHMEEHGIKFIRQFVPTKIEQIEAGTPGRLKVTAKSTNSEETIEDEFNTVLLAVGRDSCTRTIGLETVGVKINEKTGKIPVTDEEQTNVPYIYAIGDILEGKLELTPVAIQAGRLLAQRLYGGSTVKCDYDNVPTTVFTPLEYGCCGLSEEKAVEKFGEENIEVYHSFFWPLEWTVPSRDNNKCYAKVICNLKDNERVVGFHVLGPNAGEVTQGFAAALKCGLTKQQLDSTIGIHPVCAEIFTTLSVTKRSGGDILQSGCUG
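Rat TrxR1, dispensed at 90 nM, was prereduced with 400 uM NADPH (final) for 5 min at ~22 deg C, then incubated with compound 15 min before 400 uM selenite. A first-read NADPH fluorescence drop versus no-compound background flagged substrates.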
rTrxR1 inhibitor = blocks rat thioredoxin reductase 1. AID 588453. Potency, µM (top dose mostly 114 µM), inactives show at the highest dose activity change, negative = inhibition, hits mostly inhibitors. hit rate 1% among 390,000. recombinant rTrxR1, NADPH fluorescence consumption, selenite substrate; further: potency means the concentration at half of the fitted maximal effect; nearly all actives have a fitted effect of over 65% in size
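Rat TrxR1 (90 nM in the dispensed reagent) was pre-reduced with 400 uM NADPH for 5 min at room temperature, then incubated with compound for 15 min. After 400 uM selenite was added, NADPH fluorescence (Ex 340/Em 450 nm) was followed for 8 min.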
RORg inh = ROR gamma (mouse) transcription inhibition; Drosophila S2 Gal4-RORgamma UAS-luciferase reporter, 20 h; Potency, µM (doses to about 53.6 µM), for inactives: at the top dose activity change, negative = inhibition, actives largely listed as inhibitors; hit rate 5.4% among 310,000; further: potency means the concentration at half of the fitted maximal effect; nearly all actives have a fitted effect of over 60% in size
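Drosophila Schneider cells stably carrying a metallothionein-driven Gal4 DBD–ROR gamma fusion and a UAS-Photinus luciferase reporter were exposed to compound for 1 hr, then induced with copper sulfate (700 uM final) for 20 hr at ambient temperature before luminescence reading.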
FBPA coupling cs = inhibits coupling enzyme system, counter-screen for aldolase hits; activity change, negative = inhibition, % at 58.2 µM, hits read low; hit rate 0.67% among 290,000; coupling enzyme system counterscreen, AmpLite Red fluorescence; AID 2472; in the data active means activity change below about -30%
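Fluorescence at 525 nm excitation and 598 nm emission measured inhibition of the coupled detection system without aldolase. Compounds (at 57.5 uM final) were preincubated 10 min at room temperature with coupling enzyme reagent before a 20 min substrate/AmpLite Red step.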
* = called active by the depositor; ? = inconclusive; · = not tested or not shown; [ ] = remark or other dose. Unless noted, the call rests on the fitted dose curve; in most records, active means well fitted curve in the direction sought with a large enough effect; inconclusive means small, poorly fitted or top-dose-only effect, or another doubt; inactive means no such curve, though single readings can be large; an effect the other way counts as inactive or inconclusive. On the % scale 0 is the no-effect control and ±100 the full control effect.

SMILES | GALK inh | Gal4-VP16 FLuc | TrxR1 substrate | rTrxR1 inhibitor | RORg inh | FBPA coupling cs
COc1cc(/C=N/NC(=O)c2cccnc2)ccc1OCC(=O)Nc1c(C)cc(C)cc1C | 2% | -6% | -2% | 17% | -4% | -5
O=C(CSC(=S)N1CCCC1)NCCc1ccccc1 | · | · | 2% | 27% | · | ·
CCCCn1c(-c2nn(C)c(C)c2Cl)n[nH]c1=S | · | ? | -5% | -33% | 3.2µM* | 2
COC(=O)c1cc(=O)n(CCc2ccccc2)c(=Nc2ccc(F)cc2)s1 | -4% | -28% | -7%[57.1 µM] | 10%[57.1 µM] | 8.9µM* | 1
Cc1nc2ccccn2c1-c1csc(NCc2ccco2)n1 | 0% | ? | 12% | 16% | 11µM* | -1
Cc1ccccc1C(=O)c1c[nH]c(C(=O)N=CN(C)C)c1 | -3% | -6%[10 µM] | -1%[57.1 µM] | 10%[57.1 µM] | 17% | 1
O=C(Cn1cnc2c(nnn2Cc2ccccc2F)c1=O)NCC1CCCO1 (stereo unspecified) | 0% | -17% | -7% | -8% | -16% | 2
CNC(=S)N/N=C1\C(=O)c2cccc3cccc1c23 | 0% | 2.5µM* | -1% | 8% | 0.5µM* | 1
Cc1nc(CSc2nsc(C)c2C#N)cs1 | 9% | 7% | 13%[57.1 µM] | 23%[57.1 µM] | -5% | -5
O=C(CSc1ccc(-c2ccccn2)nn1)N1CCCC1 | -3% | -7%[10 µM] | 1% | -54% | 41% | 0
CCSS(=O)(=O)c1cccc2cccnc12 | -1% | ? | -3%[57.1 µM] | 4%[57.1 µM] | 22µM* | 1
Cc1noc(C)c1-c1ccc2ncnc(NCc3cccc(C(F)(F)F)c3)c2c1 | · | 13µM* | · | · | -16% | 0
CC(C)OC(=O)CC1C(=O)NCCN1C(=S)NC(=O)c1cccs1 (stereo unspecified) | -2% | 11µM* | -13% | ? | 2.5µM* | -4
CCOC(=O)/C(=N/Nc1ccccc1)Sc1nnc(CCc2ccccc2)n1-c1ccccc1 | 1% | 7.1µM* | -8% | 4%[57.1 µM] | 4.5µM* | 1
COc1ccc(C(=O)N2CCC3(CCN(CC(C)C)CC3)CC2)cc1 | · | -3% | · | · | -5% | -1
CCOC(=O)Nc1cccc2c1-c1ccc([N+](=O)[O-])cc1C2=O | · | · | -2%[11.4 µM] | -13%[11.4 µM] | · | ·
C[C@H](NCCC(c1ccccc1)c1ccccc1)c1ccccc1 | · | -5%[17 µM] | · | · | -19%[16.9 µM] | 2
O=C(COc1ccc(Cl)cc1Cl)N/N=C/c1cccnc1 | -1% | -3% | 1% | 17% | 0% | 0
C=CCn1c(Cc2ccccc2)n[nH]c1=S | 5% | ? | 9%[57.1 µM] | -3%[57.1 µM] | 7.1µM* | 0
CC(C)(C)c1ccc(C(=O)NNc2cc(N3CCCCC3)nc(N3CCCCC3)n2)cc1 | 0% | -9% | -12% | -4% | -93% | -8
CCC[N+](C)(C)C(C)C(OC(C)=O)c1ccccc1 (stereo unspecified) | -4% | 0% | -20% | -23% | 5% | 0
COc1cccc(C(=O)CC2(O)C(=O)N(Cc3ccccc3)c3ccccc32)c1 (stereo unspecified) | · | · | -4% | -9% | · | ·
CCOC(=O)c1sc(NC(=O)c2cccc(S(=O)(=O)N3CCc4ccccc43)c2)c(C#N)c1C | 1% | 5.6µM* | 1% | -10% | ? | 2
Clc1ccc(/C=N/Nc2ncnc3ccccc23)cc1Cl | 3% | 3.5µM* | -5% | 6% | 1.4µM* | -3
CC(C)c1ccc(S(=O)(=O)c2cc3cc(Br)ccc3oc2=O)cc1 | 0% | ? | 8%[57.1 µM] | -42% | -40% | 2
C=C1C(=O)[C@]23[C@H](O)[C@H]1CC[C@H]2[C@@]12COC3(O)[C@H](O)[C@@H]1C(C)(C)CC[C@@H]2O | · | 3.5µM* | · | · | 3.2µM* | 3
CCCCOc1ccc(-c2nnc(-c3ccncc3)o2)cc1 | 1% | 2% | 35% | -1% | 22% | 1
